Experimental data published in ChEMBL document CHEMBL1961873, “Compounds: GSK PKIS; Assays: Nanosyn kinase panel” (2012).

What was measured:
[1] = biological target: 5'-AMP-activated protein kinase catalytic subunit alpha-2 (Homo sapiens) (UniProt P54646); conditions: at 1 µM
[2] = biological target: T1, NUAK family SNF1-like kinase 1 (Homo sapiens) (UniProt O60285); conditions: at 0.1 µM
T1 sequence (whole entry): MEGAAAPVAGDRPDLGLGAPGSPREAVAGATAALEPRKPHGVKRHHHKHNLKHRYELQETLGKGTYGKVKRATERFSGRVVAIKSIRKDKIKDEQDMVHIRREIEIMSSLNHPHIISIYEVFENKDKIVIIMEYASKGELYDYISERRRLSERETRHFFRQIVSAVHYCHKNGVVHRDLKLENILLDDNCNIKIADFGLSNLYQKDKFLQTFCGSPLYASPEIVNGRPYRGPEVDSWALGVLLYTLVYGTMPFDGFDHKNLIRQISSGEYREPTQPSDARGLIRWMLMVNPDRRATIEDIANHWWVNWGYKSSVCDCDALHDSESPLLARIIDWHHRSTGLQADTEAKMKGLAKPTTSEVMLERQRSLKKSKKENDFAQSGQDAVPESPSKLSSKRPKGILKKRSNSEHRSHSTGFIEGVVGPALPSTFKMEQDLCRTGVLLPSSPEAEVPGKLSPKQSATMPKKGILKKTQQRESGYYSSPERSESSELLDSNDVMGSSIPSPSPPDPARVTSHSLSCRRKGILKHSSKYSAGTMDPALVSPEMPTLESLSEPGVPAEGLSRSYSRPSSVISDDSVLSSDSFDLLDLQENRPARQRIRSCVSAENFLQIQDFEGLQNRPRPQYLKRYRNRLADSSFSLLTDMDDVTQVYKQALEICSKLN

[3] = biological target: T1, NUAK family SNF1-like kinase 1 (Homo sapiens); conditions: at 1 µM
[4] = biological target: T2, Serine/threonine-protein kinase BRSK1 (Homo sapiens) (UniProt Q8TDC3); conditions: at 0.1 µM
T2 sequence (whole entry): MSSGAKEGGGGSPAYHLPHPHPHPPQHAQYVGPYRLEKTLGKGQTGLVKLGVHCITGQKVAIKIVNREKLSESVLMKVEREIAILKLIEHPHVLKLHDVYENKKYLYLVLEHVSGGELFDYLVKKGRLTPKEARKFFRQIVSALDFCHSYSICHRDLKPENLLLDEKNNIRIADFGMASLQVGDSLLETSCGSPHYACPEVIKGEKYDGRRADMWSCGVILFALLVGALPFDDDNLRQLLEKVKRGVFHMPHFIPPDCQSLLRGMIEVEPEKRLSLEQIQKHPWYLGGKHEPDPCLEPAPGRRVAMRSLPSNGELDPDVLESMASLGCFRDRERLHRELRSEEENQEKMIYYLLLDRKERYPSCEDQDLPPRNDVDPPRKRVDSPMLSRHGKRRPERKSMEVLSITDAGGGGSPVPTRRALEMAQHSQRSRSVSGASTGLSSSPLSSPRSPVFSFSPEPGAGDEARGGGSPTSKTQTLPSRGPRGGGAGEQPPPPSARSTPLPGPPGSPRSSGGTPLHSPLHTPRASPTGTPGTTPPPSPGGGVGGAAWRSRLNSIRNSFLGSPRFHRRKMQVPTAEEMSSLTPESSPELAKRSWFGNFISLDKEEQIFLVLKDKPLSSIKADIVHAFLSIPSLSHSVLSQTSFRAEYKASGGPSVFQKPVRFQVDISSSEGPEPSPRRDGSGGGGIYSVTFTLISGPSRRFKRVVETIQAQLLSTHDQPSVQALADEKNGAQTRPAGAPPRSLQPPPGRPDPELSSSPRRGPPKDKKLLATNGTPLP

[5] = biological target: T2, Serine/threonine-protein kinase BRSK1 (Homo sapiens); conditions: at 1 µM
[6] = biological target: T3, Serine/threonine-protein kinase BRSK2 (Homo sapiens) (UniProt Q8IWQ3); conditions: at 0.1 µM
T3 sequence (whole entry): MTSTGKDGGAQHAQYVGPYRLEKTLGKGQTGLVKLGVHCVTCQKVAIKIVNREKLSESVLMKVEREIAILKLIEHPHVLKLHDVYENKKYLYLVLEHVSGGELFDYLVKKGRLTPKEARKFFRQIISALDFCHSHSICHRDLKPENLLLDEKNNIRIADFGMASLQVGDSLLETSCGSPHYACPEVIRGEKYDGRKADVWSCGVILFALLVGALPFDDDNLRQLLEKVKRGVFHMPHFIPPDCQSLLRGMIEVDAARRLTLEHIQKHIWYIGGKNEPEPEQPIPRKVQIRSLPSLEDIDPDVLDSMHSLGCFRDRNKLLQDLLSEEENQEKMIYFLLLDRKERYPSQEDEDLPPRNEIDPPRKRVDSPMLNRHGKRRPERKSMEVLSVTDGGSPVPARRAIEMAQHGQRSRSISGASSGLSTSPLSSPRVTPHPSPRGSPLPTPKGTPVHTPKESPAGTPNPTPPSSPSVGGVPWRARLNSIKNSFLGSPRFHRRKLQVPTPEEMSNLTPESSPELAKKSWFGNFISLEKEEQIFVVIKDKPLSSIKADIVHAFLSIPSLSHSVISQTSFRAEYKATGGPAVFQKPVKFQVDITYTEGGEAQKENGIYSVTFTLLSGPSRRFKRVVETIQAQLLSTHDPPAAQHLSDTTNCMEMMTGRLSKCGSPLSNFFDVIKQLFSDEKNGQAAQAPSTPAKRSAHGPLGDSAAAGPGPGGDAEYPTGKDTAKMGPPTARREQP

[7] = biological target: T3, Serine/threonine-protein kinase BRSK2 (Homo sapiens); conditions: at 1 µM
[8] = biological target: Calcium/calmodulin-dependent protein kinase type 1D (Homo sapiens) (UniProt Q8IU85); conditions: at 0.1 µM
[9] = biological target: Calcium/calmodulin-dependent protein kinase type 1D (Homo sapiens) (UniProt Q8IU85); conditions: at 1 µM
[10] = biological target: Calcium/calmodulin-dependent protein kinase type II subunit alpha (Homo sapiens) (UniProt Q9UQM7); conditions: at 0.1 µM
[11] = biological target: Calcium/calmodulin-dependent protein kinase type II subunit alpha (Homo sapiens) (UniProt Q9UQM7); conditions: at 1 µM
[12] = biological target: Calcium/calmodulin-dependent protein kinase type II subunit delta (Homo sapiens) (UniProt Q13557); conditions: at 0.1 µM
[13] = biological target: Calcium/calmodulin-dependent protein kinase type II subunit delta (Homo sapiens) (UniProt Q13557); conditions: at 1 µM
[14] = biological target: T4, Calcium/calmodulin-dependent protein kinase type IV (Homo sapiens) (UniProt Q16566); conditions: at 0.1 µM
T4 sequence (whole entry): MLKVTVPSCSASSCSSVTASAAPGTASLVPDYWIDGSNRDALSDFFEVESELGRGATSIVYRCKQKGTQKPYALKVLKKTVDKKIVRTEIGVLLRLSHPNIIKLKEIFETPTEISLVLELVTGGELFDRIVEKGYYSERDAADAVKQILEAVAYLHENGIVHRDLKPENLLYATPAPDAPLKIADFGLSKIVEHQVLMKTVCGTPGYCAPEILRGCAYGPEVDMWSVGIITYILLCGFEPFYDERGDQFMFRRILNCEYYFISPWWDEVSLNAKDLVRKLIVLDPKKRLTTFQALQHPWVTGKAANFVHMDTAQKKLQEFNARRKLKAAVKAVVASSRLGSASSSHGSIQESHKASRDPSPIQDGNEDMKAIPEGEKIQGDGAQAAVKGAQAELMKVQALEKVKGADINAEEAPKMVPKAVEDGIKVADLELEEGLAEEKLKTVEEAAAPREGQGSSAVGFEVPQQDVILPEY

[15] = biological target: T4, Calcium/calmodulin-dependent protein kinase type IV (Homo sapiens); conditions: at 1 µM
[16] = biological target: T5, Serine/threonine-protein kinase Chk1 (Homo sapiens) (UniProt O14757); conditions: at 0.1 µM
T5 sequence (whole entry): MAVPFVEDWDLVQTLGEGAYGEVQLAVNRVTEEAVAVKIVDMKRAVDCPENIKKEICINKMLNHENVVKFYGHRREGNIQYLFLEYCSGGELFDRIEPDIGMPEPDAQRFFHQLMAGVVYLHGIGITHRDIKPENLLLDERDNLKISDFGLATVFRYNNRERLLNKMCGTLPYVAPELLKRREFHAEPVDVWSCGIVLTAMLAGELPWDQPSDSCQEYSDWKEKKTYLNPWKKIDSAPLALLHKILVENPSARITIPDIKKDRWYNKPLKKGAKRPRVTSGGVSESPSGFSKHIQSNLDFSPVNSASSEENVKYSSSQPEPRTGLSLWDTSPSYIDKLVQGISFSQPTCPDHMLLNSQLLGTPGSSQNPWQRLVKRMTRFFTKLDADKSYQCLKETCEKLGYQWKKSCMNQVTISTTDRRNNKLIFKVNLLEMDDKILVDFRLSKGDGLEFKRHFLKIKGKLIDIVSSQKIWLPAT

[17] = biological target: T5, Serine/threonine-protein kinase Chk1 (Homo sapiens); conditions: at 1 µM
[18] = biological target: Serine/threonine-protein kinase Chk2 (Homo sapiens) (UniProt O96017); conditions: at 0.1 µM
[19] = biological target: Serine/threonine-protein kinase Chk2 (Homo sapiens) (UniProt O96017); conditions: at 1 µM
[20] = biological target: Death-associated protein kinase 1 (Homo sapiens) (UniProt P53355); conditions: at 0.1 µM;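 further: reported figure is the mean inhibition of DAPK1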
Sequence of Death-associated protein kinase 1 (Homo sapiens) (P53355 whole entry, looked up): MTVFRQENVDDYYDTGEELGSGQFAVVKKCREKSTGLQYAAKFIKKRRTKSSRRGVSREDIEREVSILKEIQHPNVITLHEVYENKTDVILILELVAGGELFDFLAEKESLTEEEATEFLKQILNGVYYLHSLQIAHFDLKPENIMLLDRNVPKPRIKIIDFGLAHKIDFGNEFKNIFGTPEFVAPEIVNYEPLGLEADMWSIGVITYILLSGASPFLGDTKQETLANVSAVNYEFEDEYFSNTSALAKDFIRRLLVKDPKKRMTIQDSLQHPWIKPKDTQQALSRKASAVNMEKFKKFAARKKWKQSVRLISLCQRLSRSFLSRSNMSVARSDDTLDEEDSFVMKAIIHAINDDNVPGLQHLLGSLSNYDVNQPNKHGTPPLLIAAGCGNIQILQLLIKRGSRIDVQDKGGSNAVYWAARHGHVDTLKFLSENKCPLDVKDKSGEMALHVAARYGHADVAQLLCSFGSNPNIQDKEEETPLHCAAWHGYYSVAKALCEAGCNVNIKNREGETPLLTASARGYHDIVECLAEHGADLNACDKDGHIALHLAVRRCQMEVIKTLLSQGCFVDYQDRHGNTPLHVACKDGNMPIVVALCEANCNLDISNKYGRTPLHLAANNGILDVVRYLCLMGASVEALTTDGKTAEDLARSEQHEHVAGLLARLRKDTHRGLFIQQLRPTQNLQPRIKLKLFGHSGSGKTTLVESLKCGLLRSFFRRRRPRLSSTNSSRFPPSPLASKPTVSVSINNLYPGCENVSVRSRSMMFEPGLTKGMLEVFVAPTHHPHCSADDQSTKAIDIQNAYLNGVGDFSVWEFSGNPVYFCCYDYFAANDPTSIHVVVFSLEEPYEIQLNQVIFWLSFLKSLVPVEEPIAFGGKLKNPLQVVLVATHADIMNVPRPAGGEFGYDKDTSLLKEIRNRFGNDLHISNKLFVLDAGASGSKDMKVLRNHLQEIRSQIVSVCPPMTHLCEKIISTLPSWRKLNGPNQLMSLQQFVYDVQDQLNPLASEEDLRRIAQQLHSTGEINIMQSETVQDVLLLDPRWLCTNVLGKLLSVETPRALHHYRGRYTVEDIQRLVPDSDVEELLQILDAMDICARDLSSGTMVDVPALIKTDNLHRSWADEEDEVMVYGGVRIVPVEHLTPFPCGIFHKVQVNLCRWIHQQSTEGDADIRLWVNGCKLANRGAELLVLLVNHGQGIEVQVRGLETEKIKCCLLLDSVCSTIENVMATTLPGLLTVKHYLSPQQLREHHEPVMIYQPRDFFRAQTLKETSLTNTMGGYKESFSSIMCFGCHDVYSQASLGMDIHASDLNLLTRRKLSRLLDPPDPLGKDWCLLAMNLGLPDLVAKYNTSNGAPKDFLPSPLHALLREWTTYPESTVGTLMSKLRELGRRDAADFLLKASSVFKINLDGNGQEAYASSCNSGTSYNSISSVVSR

Sequence of Calcium/calmodulin-dependent protein kinase type 1D (Homo sapiens) (Q8IU85 whole entry, looked up): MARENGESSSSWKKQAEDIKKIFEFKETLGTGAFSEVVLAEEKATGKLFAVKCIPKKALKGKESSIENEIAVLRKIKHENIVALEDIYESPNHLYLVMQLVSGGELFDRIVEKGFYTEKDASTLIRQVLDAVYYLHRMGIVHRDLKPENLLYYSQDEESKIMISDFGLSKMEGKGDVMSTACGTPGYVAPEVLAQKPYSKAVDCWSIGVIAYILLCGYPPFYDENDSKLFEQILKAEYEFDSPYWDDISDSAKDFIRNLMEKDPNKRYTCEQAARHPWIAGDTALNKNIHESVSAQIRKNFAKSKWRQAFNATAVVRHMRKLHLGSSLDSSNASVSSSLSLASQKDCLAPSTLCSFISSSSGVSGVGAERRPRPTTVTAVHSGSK
Sequence of Serine/threonine-protein kinase Chk2 (Homo sapiens) (O96017 whole entry): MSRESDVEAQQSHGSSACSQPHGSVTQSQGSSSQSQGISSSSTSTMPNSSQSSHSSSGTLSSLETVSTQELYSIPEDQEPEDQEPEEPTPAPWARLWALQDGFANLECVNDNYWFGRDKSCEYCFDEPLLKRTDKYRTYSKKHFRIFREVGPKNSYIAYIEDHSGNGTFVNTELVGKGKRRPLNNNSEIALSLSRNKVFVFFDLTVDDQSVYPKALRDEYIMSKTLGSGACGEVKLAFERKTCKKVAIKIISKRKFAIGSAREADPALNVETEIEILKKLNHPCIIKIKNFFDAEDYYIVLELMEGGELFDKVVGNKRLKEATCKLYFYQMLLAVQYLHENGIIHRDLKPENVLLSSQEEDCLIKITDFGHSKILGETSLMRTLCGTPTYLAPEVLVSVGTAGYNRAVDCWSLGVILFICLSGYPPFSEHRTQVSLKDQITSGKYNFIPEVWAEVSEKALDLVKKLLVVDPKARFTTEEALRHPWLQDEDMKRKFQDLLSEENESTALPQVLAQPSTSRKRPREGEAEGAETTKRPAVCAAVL
Sequence of Calcium/calmodulin-dependent protein kinase type II subunit alpha (Homo sapiens) (Q9UQM7 whole entry): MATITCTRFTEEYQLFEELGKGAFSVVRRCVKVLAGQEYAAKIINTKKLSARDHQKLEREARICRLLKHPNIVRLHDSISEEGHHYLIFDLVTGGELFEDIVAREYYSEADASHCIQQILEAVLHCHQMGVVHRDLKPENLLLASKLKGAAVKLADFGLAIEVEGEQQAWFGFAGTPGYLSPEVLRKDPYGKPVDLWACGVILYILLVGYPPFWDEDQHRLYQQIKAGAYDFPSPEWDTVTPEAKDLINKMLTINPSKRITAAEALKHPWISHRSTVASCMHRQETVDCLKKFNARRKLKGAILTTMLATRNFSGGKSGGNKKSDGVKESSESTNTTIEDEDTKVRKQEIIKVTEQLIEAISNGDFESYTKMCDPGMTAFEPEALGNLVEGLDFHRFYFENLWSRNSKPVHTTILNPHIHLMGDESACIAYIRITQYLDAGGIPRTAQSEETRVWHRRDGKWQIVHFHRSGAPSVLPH
Sequence of Calcium/calmodulin-dependent protein kinase type II subunit delta (Homo sapiens) (Q13557 whole entry): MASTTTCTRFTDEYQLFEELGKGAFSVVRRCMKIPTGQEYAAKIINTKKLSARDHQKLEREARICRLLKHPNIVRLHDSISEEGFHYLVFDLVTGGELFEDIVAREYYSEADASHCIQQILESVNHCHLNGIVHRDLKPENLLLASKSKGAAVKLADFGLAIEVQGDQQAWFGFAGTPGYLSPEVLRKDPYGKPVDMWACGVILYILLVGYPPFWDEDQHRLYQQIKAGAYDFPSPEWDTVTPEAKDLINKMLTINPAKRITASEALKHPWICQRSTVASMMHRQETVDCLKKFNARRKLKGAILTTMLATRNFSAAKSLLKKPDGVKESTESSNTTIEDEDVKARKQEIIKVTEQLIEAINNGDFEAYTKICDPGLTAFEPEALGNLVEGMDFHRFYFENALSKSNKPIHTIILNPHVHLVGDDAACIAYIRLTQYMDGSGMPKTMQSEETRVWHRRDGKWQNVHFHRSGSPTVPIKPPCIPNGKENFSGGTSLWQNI
Sequence of 5'-AMP-activated protein kinase catalytic subunit alpha-2 (Homo sapiens) (P54646 whole entry, looked up): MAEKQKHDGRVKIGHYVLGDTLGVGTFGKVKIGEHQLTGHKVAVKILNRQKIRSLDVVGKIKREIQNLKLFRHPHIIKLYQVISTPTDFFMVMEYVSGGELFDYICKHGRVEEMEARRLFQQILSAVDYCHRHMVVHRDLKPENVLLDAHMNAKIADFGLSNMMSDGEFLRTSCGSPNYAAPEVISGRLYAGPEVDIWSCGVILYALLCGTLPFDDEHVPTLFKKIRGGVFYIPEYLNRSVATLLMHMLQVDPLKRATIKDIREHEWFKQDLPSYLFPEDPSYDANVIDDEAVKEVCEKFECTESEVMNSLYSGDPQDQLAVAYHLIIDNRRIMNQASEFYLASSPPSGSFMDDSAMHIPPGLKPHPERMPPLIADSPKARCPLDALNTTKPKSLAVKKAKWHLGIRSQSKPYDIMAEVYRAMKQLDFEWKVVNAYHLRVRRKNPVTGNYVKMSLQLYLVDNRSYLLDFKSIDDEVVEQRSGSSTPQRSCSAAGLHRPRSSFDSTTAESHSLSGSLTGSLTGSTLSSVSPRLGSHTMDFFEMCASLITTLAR

Row | SMILES | inhibition [1] [%] | inhibition [2] [%] | inhibition [3] [%] | inhibition [4] [%] | inhibition [5] [%] | inhibition [6] [%] | inhibition [7] [%] | inhibition [8] [%] | inhibition [9] [%] | inhibition [10] [%] | inhibition [11] [%] | inhibition [12] [%] | inhibition [13] [%] | inhibition [14] [%] | inhibition [15] [%] | inhibition [16] [%] | inhibition [17] [%] | inhibition [18] [%] | inhibition [19] [%] | inhibition [20] [%]
1 | OCc1ccc(-c2nc(-c3ccccn3)c(-c3ccc4c(c3)OCO4)[nH]2)cc1 | 4.26 | 3.72 | 5.56 | 2.53 | 1.5 | 2 | 0.59 | 0.54 | 0.26 | 4.98 | 5.43 | 4.96 | 4.65 | 0.02 | -0.32 | 3.36 | 3.17 | 3.25 | 4.36 | 4.31
2 | CN(C)C(=O)O[C@@H]1CN[C@@H](C#Cc2cc3ncnc(Nc4ccc(OCc5cccc(F)c5)c(Cl)c4)c3s2)C1 | 3.03 | -0.32 | 0.15 | 1.77 | 1.18 | 1.4 | 1.44 | 1.61 | 1.9 | 1.78 | 1.65 | 1.47 | 2.72 | 0.93 | 0.99 | -0.23 | 0.16 | 0.47 | 1.66 | 0.93
3 | Oc1cccc(-c2nc(-c3ccccc3)[nH]c2-c2ccncc2)c1 | 4.6 | 0.46 | 2.27 | -0.48 | 1.89 | 1.98 | 4.34 | 0.26 | 1.01 | 3.36 | 3.17 | 3.67 | 3.45 | 2.26 | 0.29 | 7.47 | 6.28 | 0.91 | 1.68 | 5.76
